# ERb coact inh = ER-beta (human) coactivator binding inhibition; Q92731; TR-FRET ER-beta LBD / SRC1-Cy5 peptide binding; receptor agonist-loaded with 1 µM estradiol; inhibition, % at 25.6 µM; 86,000 tested, 1.3% active;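 active = compounds whose percent inhibition of the receptor-coactivator binding signal exceeds about 50% in the single-dose screen, limit read from the data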;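 note: 0% = receptor plus peptide wells without compound and 100% = peptide-only wells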
# Target sequence (Q92731 whole entry, looked up, the tested form may be a part): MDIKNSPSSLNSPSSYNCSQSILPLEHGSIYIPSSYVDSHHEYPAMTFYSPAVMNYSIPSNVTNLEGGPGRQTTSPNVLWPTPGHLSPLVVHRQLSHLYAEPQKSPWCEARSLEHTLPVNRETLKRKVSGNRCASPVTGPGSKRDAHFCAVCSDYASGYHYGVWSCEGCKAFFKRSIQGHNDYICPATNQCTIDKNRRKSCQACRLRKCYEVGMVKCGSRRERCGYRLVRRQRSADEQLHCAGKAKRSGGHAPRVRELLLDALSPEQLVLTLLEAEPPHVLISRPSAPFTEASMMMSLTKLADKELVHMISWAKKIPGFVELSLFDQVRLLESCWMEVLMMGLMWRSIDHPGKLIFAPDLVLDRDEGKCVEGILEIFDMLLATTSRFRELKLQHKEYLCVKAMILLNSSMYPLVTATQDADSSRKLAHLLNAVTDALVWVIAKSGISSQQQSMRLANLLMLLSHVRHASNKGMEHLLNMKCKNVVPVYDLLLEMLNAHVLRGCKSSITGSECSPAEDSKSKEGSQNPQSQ
# Calb biofilm kill = kills Candida albicans biofilms. C. albicans biofilm + clotrimazole, Alamar Blue. inhibition, % at 6 µM. 85,000 tested, 0.14% active;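 active = inhibition above 20%; inactive = inhibition below 20%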;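 note: preformed 24 hr biofilms exposed to compound for 48 hr; 0% = biofilm without compound and 100% = blank killed by clotrimazole plus chlorhexidine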
# ERa coact inh = blocks coactivator binding to human estrogen receptor alpha | 86,000 tested, 1.7% active | AID 629 | inhibition, % at 25.6 µM | TR-FRET ER-alpha LBD / SRC-1 peptide, estradiol-bound | P03372; in the data active = inhibition above about 50%;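 note: 0% = receptor plus peptide control and 100% = peptide only without receptor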
# Smad3 FoxH1 inh = inhibitors of human Smad3 transcription factor binding; P84022; 88,000 tested, 0.29% active; inhibition, % at 25 µM; TR-FRET Smad3/Dy647-FoxH1 peptide binding, europium anti-His;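 active = compounds that reduce the energy-transfer binding signal between the protein and its labelled peptide by more than half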;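 note: 0% = Smad3 plus labelled peptide maximal FRET and 100% = peptide-only background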
# ERa SRC1 pot = ER-alpha (human) coactivator binding potentiation; P03372; AID 639; TR-FRET ERalpha-LBD/SRC-Cy5 coactivator binding, 2 h; 100 = basal binding, no effect; coactivator binding (% of control), % at 25.6 µM; 86,000 tested, 1.3% active; in the data active = activity above about 200%;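 note: binding measured in presence of low estradiol as agonist stimulus; 0% = peptide alone without receptor and 100% = receptor with peptide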
# MT1-MMP txn act = MT1-MMP promoter transcription activation | 86,000 tested, 0.16% active | activation factor at 10 µM | HT1080 MT1-MMP promoter luciferase reporter, luminescence, overnight; hits give high values;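 active = activation factor of at least 2 for MT1-MMP transcription at 10 µM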
# Numbers without * were called inactive; nt = no result shown; + = active, no number; [ ] = another dose, or the depositor's remark. Hits are enriched below; roughly 3.8% of the tested compounds scored in any of these assays.
SMILES,ERb coact inh,Calb biofilm kill,ERa coact inh,Smad3 FoxH1 inh,ERa SRC1 pot,MT1-MMP txn act
COc1ccc(OC)c(NC2c3ncccc3C(=O)N2Cc2ccco2)c1 (configuration not stated),13,3,-4,6,53,1.1
c1cncc(-c2nc(-c3ccco3)cs2)c1,60*[fluorescence artefact?],11,5,2,83,1.3
Cc1cc(C)c(C(=O)CSc2nnc(-c3ccccc3Br)o2)cc1C,17,1,4,2,273*[fluorescence artefact?],1.2
COc1ccc(/C=N/NC(=O)O)cc1,nt,nt,nt,12,nt,nt
CC1(C)[C@@H]2CC[C@@](C)(C2)[C@@H]1OC(=O)c1ccccc1C(=O)O,nt,nt,nt,1,nt,nt
COc1ccc(NS(=O)(=O)c2ccc(N)c(C(=O)O)c2)cc1,19,8,57*[fluorescence artefact?],41,69,1.1
NNC(=O)CS(=O)(=O)Nc1ncccn1,nt,nt,nt,42,nt,nt
C[C@]12CC[C@H](O)C[C@@H]1CC[C@H]1[C@H]2CC[C@]2(C)[C@@H]1CC[C@H]2c1cc(C(F)(F)F)n[nH]1,nt,nt,nt,4,nt,nt
CCCCN(CCCC)S(=O)(=O)c1ccc(NC(=O)Cc2cccs2)cc1,67*,0,67*[fluorescence artefact?],3,62,1
CCCc1cc(-n2ccnc2)n2c(nc3ccccc32)c1C#N,41,8,66*,5,105,1
O=S(=O)(c1cccc(C(F)(F)F)c1)N1c2ccccc2-n2cccc2[C@H]1c1cccnc1,nt,nt,nt,31,nt,nt
CSc1nc(C)cc(Nc2ccc(O)c(CN3CCOCC3)c2)n1,nt,nt,nt,-6,nt,nt
COc1ccc(C2CCCN2C(=O)c2cccs2)cc1 (configuration not stated),-2,1,2,-1,112,1.2
c1ccc(Cn2c(CSc3nnnn3-c3ccccc3)nc3ccccc32)cc1,18,7,64*[fluorescence artefact?],8,73,1.1
COc1ccc(/C=N/n2cc(-c3ccc(OC)cc3)nc2N)cc1,23,0,77*[fluorescence artefact?],2,37,1.3
Cc1cc(NC(=O)CSc2ccc(-c3nc4cc(C)c(C)cc4[nH]3)cn2)no1,15,-4,29,-2,243*[fluorescence artefact?],1.3
CCOC(=O)C1=C(C)N(CCCC(=O)O)C(=O)NC1c1ccccc1OC(=O)c1ccc(I)cc1 (configuration not stated),nt,nt,nt,nt,nt,1.1
Cc1ccc2cc(C#N)c(N3CCCN(S(=O)(=O)c4ccccc4)CC3)nc2c1,27,7,32,-6,350*[fluorescence artefact?],1.1
COc1ccc(C2CC(c3cccs3)=Nc3ccccc3S2)cc1 (configuration not stated),-3,11,-10,3,100,2.1*
Cc1cccc(C(=O)N=c2c(C#N)cc3c(=O)n4cccc(C)c4nc3n2Cc2ccco2)c1,30,9,30,0,150,1
COc1ccc(S(=O)(=O)NC(C(C)C)C(C)C)cc1OC,-8,3,-4,-4,129,1.2
COC(=O)[C@@]1(Cc2ccc(OC)cc2)[C@H]2c3cc(C(=O)N4CCCC4)n(CCc4c[nH]c5ccc(O)cc45)c3C[C@H]2CN1C(=O)c1ccccc1,nt,nt,nt,nt,nt,1.2
COc1cc2c3nnc(-c4ccc(F)cc4)c-3cn(Cc3ccccc3)c2cc1OC,39,14,33,-116,424*[fluorescence artefact?],nt
CCn1nnc(NC(=O)CSc2ccc(Cl)cc2)n1,82*,8,90*,0,29,1
O=C(O)c1cc(-c2ccc(-c3ccc(-c4cc(C(=O)O)c5cc(Cl)ccc5n4)cc3)cc2)nc2ccc(Cl)cc12,nt,nt,nt,-17,nt,nt
SMILES,ERb coact inh,Calb biofilm kill,ERa coact inh,Smad3 FoxH1 inh,ERa SRC1 pot,MT1-MMP txn act
Cc1ccc(NC2c3ncccc3C(=O)N2c2ccccc2C)cc1C (configuration not stated),21,1,-45,11,543*[fluorescence artefact?],1.4
C[C@@H](CCC[C@@H]1SC[C@H]2NC(=O)N[C@@H]12)C(=O)O,nt,nt,nt,7,nt,nt
CCN1CCCC1CNC(=O)COc1cc(=O)n(C)c2ccccc12 (configuration not stated),5,6,-4,-4,127,1
OC1C[C@H]2CC[C@@H](C1)N2CCCN1c2ccccc2Sc2ccc(Cl)cc21 (some centres not stated),nt,nt,nt,-9,nt,nt
C=CCSc1nncn1/N=C/c1ccc(OC)cc1,-9,5,-6,12,96,2*
COc1cccc2cc(C(=O)NCc3ccccn3)c(=O)oc12,-29,5,-35,1,97,2.1*
O=c1c(C(c2ccccc2)c2c(O)sc3ccccc3c2=O)c(O)sc2ccccc12,29,5,81*[fluorescence artefact?],17,119,1
Cc1onc(-c2ccccc2Cl)c1C(=O)OCC(=O)Nc1ccc2c(c1)OCO2,5,25*,7,1,111,1.1
COC(=O)c1ccc(C(NC(=O)OCc2ccccc2)/C(=C/[C@@H](C)C(=O)NCc2ccncc2)c2cccnc2)cc1 (some centres not stated),nt,nt,nt,nt,nt,1.5
O=C(CON1C(=O)c2ccccc2C1=O)c1ccccc1,nt,nt,nt,11,nt,nt
COc1ccc(NC(=O)Cc2nn(C)c(=O)c3ccccc23)c2ncccc12,17,9,-5,4,217*,1.2
COC(=O)c1ccc(C(NC(=O)OCc2ccccc2)/C(C)=C/[C@@H](C)C(=O)O)cc1 (some centres not stated),nt,nt,nt,nt,nt,1.2
Cc1onc(-c2ccccc2Cl)c1C(=O)NCc1ccco1,54*,2,86*[fluorescence artefact?],23,41,1
Cc1nc(NNC(=O)c2ccc([N+](=O)[O-])cc2)cc(-c2ccccc2)n1,6,1,11,7,204*[fluorescence artefact?],1
N#Cc1nc(-c2ccc(OCc3ccc(Cl)cc3)cc2)oc1N1CCC(C(N)=O)CC1,47,11,61*[fluorescence artefact?],-16,103,1.1
CC(=O)c1c(COC(=O)c2cccnc2)nc2ccccc2[n+]1[O-],57*[fluorescence artefact?],6,65*[fluorescence artefact?],-3,52,1.1
Oc1ccc(CNCc2ccccc2)c2cccnc12,nt,nt,nt,12,nt,nt
CCCn1c(C)nc2c(c1=O)c1nc3ccccc3nc1n2CCc1ccccc1,33,9,53*,4,141,1
C[C@]12CC[C@@H]3c4ccc(O)cc4CC[C@H]3[C@@H]1CC[C@@H]2O,nt,6,nt,-2,nt,1.1
COC(=O)c1ccc(Oc2nc(C(N)=O)cc(-c3ccccc3)n2)cc1,20,-3,47,5,264*[fluorescence artefact?],1.1
O=C1c2ccccc2-c2ccc(N=[N+]([O-])c3ccc4c(c3)C(=O)c3ccccc3-4)cc21,nt,nt,nt,3,nt,nt
CCOC(=O)N1CCC(NC(=O)c2cccn3c(=O)c4cc(Br)ccc4nc23)CC1,42,1,60*[fluorescence artefact?],0,288*[fluorescence artefact?],1.1
CCOC(=O)c1ccc2c(c1)nc(COc1ccc(OC)cc1)n2CC,-16,4,-2,10,94,1.1
O=C(O)C1CC2(C1)CC(C(=O)O)C2 (configuration not stated),nt,nt,nt,-1,nt,nt
c1ccc(-c2nnc3sc(Cc4cccs4)nn23)cc1,57*,6,64*[fluorescence artefact?],9,46,1.4
Cc1ccc(N2CC(C(N)=O)CC2=O)cc1C (configuration not stated),-33,3,-35,12,111,1
CC1(C)COCN1COC1CCCCC1,nt,nt,nt,-10,nt,nt
